We go through 7 molecules from publication PMC7826789 (International Journal of Molecular Sciences, 2021).

The test system of the first assay is AURKC.
Consider `CN1CCN(C(=O)c2ccc(NC(=O)Nc3ccc(N(C)c4ccnc(Nc5ccc(CS(C)(=O)=O)cc5)n4)cc3)cc2)CC1.Cl` [GW830263A], for which the Kinases covered result is listed as “AURKC”. The same measure, in the same setting: the entry for `CCn1cc(-c2ccnc3[nH]c(-c4cccc(CN(C)C)c4)cc23)c(-c2ccc(NC(=O)N(C)C)cc2)n1` [GSK1070916] is “AURKC”; for `CN(C)CCNC(=O)Nc1ccc(N(C)c2ccnc(Nc3ccc(CS(C)(=O)=O)cc3)n2)cc1.Cl` [GW830900A] it is “AURKC”; for `COc1cccc(-c2c[nH]c3c(N/N=C/c4ccncc4)ncnc23)c1` [GW814408X] it is “AURKC”.

The next assay relates to BLK.
As to `COc1cc2ncnc(Nc3cccc(Cl)c3F)c2cc1O[C@H]1CC[C@H]([C@@H]2NCCNC2=O)CC1` [BI00133844], the Kinases covered entry is reported as “BLK”. The same measure, in the same setting: the entry for `COc1cc2ncnc(Nc3cccc(Cl)c3F)c2cc1O[C@H]1CC[C@@]2(CC1)NCCNC2=O` [BI00113608] is “BLK”; for `Cc1ccc(C(=O)Nc2ccc(Nc3ccnc4cc(-c5ccccn5)ccc34)cc2O)cc1` [GW440146] it is “BLK”.
